In PubChem BioAssay (Tox21):
Records with an inconclusive call do not appear. A number with no mark means an inactive call. Active and inactive are the calls of the source. The call rests on the fitted dose curve.

Test: qHTS assay to identify small molecule agonists of the AP-1 signaling pathway - cell viability counter screen (AID 1159525); further: nearly all actives have a fitted effect of over 55% in size
Conditions: ME-180 (cervical carcinoma) AP-1-bla cells viability, ATP luminescence, 5 h; series mostly up to 76.8 µM; viability change, negative = cytotoxic: at the top concentration
Excerpt: National Center for Advancing Translational Sciences [NCATS]
NIH Chemical Genomics Center [NCGC]
U.S. Environmental Protection Agency [EPA]
National Institutes of Environmental Health Sciences [NIEHS]
National Toxicology Program [NTP]
U.S. Food and Drug Administration [FDA]
Activator protein-1 (AP-1), a transcription factor, plays an important role in tumor genesis by regulating genes involved in cell proliferation, differentiation, apoptosis, and angiogenesis. AP-1 activity is induced by a complex network of signaling pathways that involves extracellular signals, such as growth factors. The AP-1 protein complex formed from c-Fos and c-Jun binding to the AP-1 response element results in transcriptional activation of genes containing such elements within their promoter.
Low molecular weight molecules have been discovered and developed to modulate various components of these signaling pathways, for example, MAP kinase inhibitors. However, many points of pathway modulation remain untested due to the lack of chemical probes making this signaling locus of general interest.
Using a beta-lactamase reporter-gene under control of the AP-1 response element, a cell-based assay [CellSensor(TM) AP-1-bla ME-180 developed by Invitrogen Corp.] was used to measure EGF-induced signaling. The Tox21 10K library compounds were measured for their ability to positively modulate the action of EC50 EGF on reporter gene activity. Compounds were screened in a 15-pt titration series in 1536-well format. The cytotoxicity of the Tox21 compound library against this cell line was tested in parallel by measuring the intra cellular ATP content in the same wells.
Tox21 Assay Protocol Summary:
2500 cells/5uL in Opti-MEM medium containing 0.5% dialyzed FBS, 0.1 mM NEAA, 1 mM sodium pyruvate and 10 mM HEPES was dispensed into 1536-well black wall/clear bottom plates using a Multidrop dispenser and cells were cultured at 37 degrees Celsius overnight. Next day 23 nL of compounds dissolved in DMSO, positive controls or DMSO were delivered to each well using a pin tool. The plates were incubated at 37 degrees Celsius for 5 hours. 1 uL of LiveBLAzerTM B/G FRET substrate (Solution A+B+C+D) was added to each well using a Flying Reagent Dispenser. After incubated at room temperature for 2.5 hours the plates were measured on an EnVision plate reader at Excitation 405nm, Emission1=460nm and Emission 2=530nm. The %Activity was determined from the ratio of 460nm/530nm.
After the plates were read for Beta-Lactamase assay on Envision; 3 ul Cell Titer Glo (Promega) was added to measure the cytotoxicity and the plates were then incubated at RT in dark for 30 min. The luminescence was read on ViewLux (Perkin Elmer, Shelton, CT) using 6 sec exposure. ViewLux data was expressed as relative luminescence units.
For primary data analysis, raw plate reads for each titration point were first normalized relative to […] EGF control (100%) and DMSO only wells (basal, 0%).
For primary data analysis for viability assay, raw plate reads for each titration point were first normalized Tetra n-octyl ammonium bromide control (-100%) and DMSO (control, 100%).
Potency means the concentration at half of the fitted maximal effect.

| Compound | viability change, negative = cytotoxic | Potency |
| --- | --- | --- |
| O=C(Nc1ccccc1)Nc1cnns1 | 0.63% | – |
| CC(=O)c1cc2c(cc1C)C(C)(C)C(C)CC2(C)C (stereo not given) | – | 49 µM (active) |
| O=C(O)COc1ccc(Cl)cc1 | 0.328% | – |
| Nc1nc(N)nc(N)n1 | -9.33% | – |
| C=CCCl | 3.05% | – |
| Cc1ccc2ccccc2c1 | 11.3% | – |
| CNC(C)Cc1ccccc1OC (stereo not given) | 2.62% [at 35.3 µM] | – |
| O=C1C(Cl)C(CCl)CN1c1cccc(C(F)(F)F)c1 (stereo not given) | -3.56% | – |
| Nc1ccc(N=Nc2ccc(-c3ccc(N=Nc4c(S(=O)(=O)O)cc5cc(S(=O)(=O)O)c(N=Nc6ccccc6)c(O)c5c4N)cc3)cc2)c(N)c1 | 1.2% [at 35.3 µM] | – |
| CCCCCC[N+](=O)[O-] | 7.35% | – |
| CCCCCCCCCCOC(=O)c1ccccc1C(=O)OCCCCCCCCCC | 2.7% | – |
| CCN(C)N=O | 0.193% | – |
| O=C(NC(=O)c1c(F)cccc1F)Nc1ccc(OC(F)(F)C(F)OC(F)(F)F)c(Cl)c1 (stereo not given) | -2.06% [at 35.3 µM] | – |
| CCCN(CCC)c1c([N+](=O)[O-])cc(S(C)(=O)=O)cc1[N+](=O)[O-] | -1.36% | – |
| C=CC(=O)OCC(C)O (stereo not given) | 6.48% | – |
| CC(Cl)C(C)Cl (stereo not given) | -2.97% | – |
| CCc1ccc(C(=O)NN(C(=O)c2cc(C)cc(C)c2)C(C)(C)C)cc1 | -0.0084% | – |
| CCCCN(N=O)C(=N)N[N+](=O)[O-] | -5.64% | – |
| O=[N+]([O-])C(Br)(CO)CO | 8.67% | – |
| [O-][Cl+]O | -2.71% | – |

| Compound | viability change, negative = cytotoxic | Potency |
| --- | --- | --- |
| CCOC(=O)CBr | 0.502% | – |
| O=[N+]([O-])c1ccc(F)c([N+](=O)[O-])c1 | 3% | – |
| CCOC(=O)COc1cc(-c2nn(C)c(OC(F)F)c2Cl)c(F)cc1Cl | 1.33% | – |
| Nc1nc(=S)[nH][nH]1 | 7.59% | – |
| CN1C(=O)NC(=O)C(C)(C2=CCCCC2)C1=O (stereo not given) | 14.3% [at 35.3 µM] | – |
| O=C(Nc1ccccc1)Nc1ccnc(Cl)c1 | 3.05% | – |
| C=CC(=O)OC | -0.74% | – |
| ClP(Cl)(Cl)(Cl)Cl | 1.71% | – |
| CCOP(=O)(OCC)Oc1ccc([N+](=O)[O-])cc1 | – | inactive |
| CN1C[C@H](CNC(=O)OCc2ccccc2)C[C@@H]2c3cccc4c3c(cn4C)C[C@H]21 | -4.24% [at 35.3 µM] | – |
| O=C(O)C1(c2ccc3c(c2)OC[C@H](Cc2ccc(-c4ccccc4)cc2)[C@H]3O)CCCC1 | -12% | – |
| CO/C=C(/C(=O)OC)c1ccccc1COc1cccc(C(F)(F)F)n1 | 0.215% | – |
| Cc1ccc(N)cc1C | 2.17% | – |
| O=S1(=O)OC(c2cc(Br)c(O)c(Br)c2)(c2cc(Br)c(O)c(Br)c2)c2ccccc21 | -17.4% | – |
| CC(C)(C)c1cc([N+](=O)[O-])cc([N+](=O)[O-])c1O | -2.04% | – |
| Cn1sc(Cl)cc1=O | -2.59% | – |
| CCCCCCCCOC(=O)c1ccc(C(=O)OCCCCCCCC)c(C(=O)OCCCCCCCC)c1 | 4.98% | – |
| Brc1ccccc1 | -2.07% | – |
| Clc1cc(C(Cl)(Cl)Cl)cnc1Cl | 0.0003% | – |
| BrCC(Br)C1CCC(Br)C(Br)C1 (stereo not given) | 0.311% | – |
